Laboratory results reported in PubChem BioAssay AID1159580 (chemical genetic matrix, 2015).
About 2,000 (36%) of roughly 5,500 compounds were called active. Another 18% or so got no clear call; they are omitted. Cut-off read from the data, not from the text of the source: active = normalized growth mostly below about 0.91 (no sharp cut-off); inconclusive = no clear call, values can overlap the other calls; inactive = mostly above about 0.92. The list shows a part of the results.

Test: chemical genetic growth profiling, strain panel (AID 1159580);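 note: tested at 20 µM; growth read once vehicle control cultures reached saturation at 30 °C; 1 = growth at the plate median or of vehicle wells; lower values mean less growth of the strain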
Conditions: growth OD
[1] = S. cerevisiae deletion strains, locus YHR030C, strain SLT2, stronger effect = lower value

Measured: normalized growth

O=C(Oc1ccc(Cl)cc1Cl)c1c(Cl)cccc1Cl
active: [1] 0.681 | S. cerevisiae deletion strains, locus YLR262C, strain YPT6, stronger effect = lower value 1.2 [resistant]
inactive: S. cerevisiae deletion strains, locus YAL013W, strain DEP1, stronger effect = lower value 0.946 | S. cerevisiae deletion strains, locus YBR229C, strain ROT2, stronger effect = lower value 0.981 | S. cerevisiae deletion strains, locus YDL101C, strain DUN1, stronger effect = lower value 0.979 | S. cerevisiae deletion strains, locus YDR150W, strain NUM1, stronger effect = lower value 0.882 | S. cerevisiae deletion strains, locus YEL061C, strain CIN8, stronger effect = lower value 0.997 | S. cerevisiae deletion strains, locus YGR078C, strain PAC10, stronger effect = lower value 0.965 | S. cerevisiae deletion strains, locus YHR087W, strain rtc3, stronger effect = lower value 0.982 | S. cerevisiae deletion strains, locus YJL187C, strain SWE1, stronger effect = lower value 0.967 | S. cerevisiae deletion strains, locus YJR043C, strain POL32, stronger effect = lower value 0.955 | S. cerevisiae deletion strains, locus YJR075W, strain HOC1, stronger effect = lower value 0.945 | S. cerevisiae deletion strains, locus YKL190W, strain CNB1, stronger effect = lower value 0.969 | S. cerevisiae deletion strains, locus YLR039C, strain RIC1, stronger effect = lower value 1.2 | S. cerevisiae deletion strains, locus YLR058C, strain SHM2 (second series), stronger effect = lower value 0.989 | S. cerevisiae deletion strains, locus YLR085C, strain ARP6, stronger effect = lower value 0.812 | S. cerevisiae deletion strains, locus YML094W, strain GIM5, stronger effect = lower value 0.968 | S. cerevisiae deletion strains, locus YMR219W, strain ESC1, stronger effect = lower value 0.985 | S. cerevisiae deletion strains, locus YMR263W, strain SAP30, stronger effect = lower value 0.961 | S. cerevisiae deletion strains, locus YNL153C, strain GIM3, stronger effect = lower value 0.985 | S. cerevisiae deletion strains, locus YNL298W, strain CLA4 (second series), stronger effect = lower value 0.957 | S. cerevisiae deletion strains, locus YNL322C, strain KRE1, stronger effect = lower value 0.986 | S. cerevisiae deletion strains, locus YNR030W, strain Alg12, stronger effect = lower value 0.939 | S. cerevisiae deletion strains, locus YPL055C, strain LGE1, stronger effect = lower value 0.876 | S. cerevisiae deletion strains, locus YPL241C, strain CIN2, stronger effect = lower value 0.954 | S. cerevisiae deletion strains, locus YPR135W, strain CTF4, stronger effect = lower value 0.907 | S. cerevisiae strains, strain wild type, stronger effect = lower value 0.984

CC(Oc1ccc(Cl)cc1Cl)C(=O)O (stereo not given)
inactive: [1] 0.968 | S. cerevisiae deletion strains, locus YHR079C, strain IRE1, stronger effect = lower value 0.964 | S. cerevisiae deletion strains, locus YJL095W, strain BCK1, stronger effect = lower value 0.961 | S. cerevisiae deletion strains, locus YJR066W, strain TOR1, stronger effect = lower value 0.898 | S. cerevisiae deletion strains, locus YLR113W, strain HOG1, stronger effect = lower value 0.968 | S. cerevisiae deletion strains, locus YNL183C, strain NPR1, stronger effect = lower value 0.896 | S. cerevisiae deletion strains, locus YOR231W, strain MKK1, stronger effect = lower value 0.965 | S. cerevisiae deletion strains, locus YPL256C, strain CLN2, stronger effect = lower value 0.955
